Each structure is given as a SMILES string. Records with an inconclusive call do not appear. Activity calls are given as the source filed them.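 The calls were made as follows, unless noted: active = percent response above 42, roughly 3 SD of non-fluorescent test compounds; inactive = the rest.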

Test [1] is described as follows: rapamycin-like changes in RPL19A-GFP expression – cell-based, S. cerevisiae, multiplex flow cytometry, primary screen (AID 1862; in the data active = percent of DMSO control GFP below about 86%;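 also: lower values mimic rapamycin by blocking the RPL19A rise seen in DMSO cells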). Conditions: S. cerevisiae RPL19A-GFP strain, flow cytometry fluorescence, 3 h; at 10 µM; stronger effect = lower value.
Test [2] in a line: TOR pathway GLN3 branch reporter MEP2-GFP changes – S. cerevisiae, multiplex flow cytometry, primary screen (AID 1867;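 active = GFP response, as percent of the DMSO control, above the screen-wide mean plus 3 SD, about 139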;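 also: median GFP channel fluorescence of barcode-gated MEP2-GFP cells measured by flow cytometry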). Conditions: S. cerevisiae MEP2-GFP strain, 3 h, at 10 µM, stronger effect = higher value, 100% means same as DMSO wells. On the technique in general: In flow cytometry, cells or beads pass a laser one at a time.
Test [3] is described as follows: TOR pathway RTG branch CIT2 reporter changes – S. cerevisiae, GFP fusion, multiplex flow cytometry, primary screen (AID 1870;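 active = percent response above a set limit, the screen-wide mean plus 3 SD, cut at about 130% in these data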;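 also: barcoded CIT2-GFP strain pooled with four other GFP strains with rapamycin as positive control; median GFP fluorescence per well over plate mean of DMSO wells so 100% = DMSO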). Conditions: S. cerevisiae CIT2-GFP expression, 3 h, at 10 µM, stronger effect = higher value.
Test [4] in a line: TOR pathway LAP4-GFP level changes – S. cerevisiae, multiplex flow cytometry, primary screen (AID 1873;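 active = GFP signal, as percent of the solvent control, above the screen mean plus 3 SD, about 149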). Conditions: S. cerevisiae LAP4-GFP expression, 3 h, at 10 µM, stronger effect = higher value.
A short description of test [5]: yeast AGP1-GFP level changes, GLN3 branch – cell-based, multiplex flow cytometry, S. cerevisiae, primary screen (AID 1887;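 active = GFP signal above the screen-wide mean plus 3 SD, that is over about 124.5% of the solvent control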;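 also: AGP1-GFP fusion strain of S. cerevisiae within a five-strain barcoded multiplex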). Conditions: 3 h, at 10 µM, stronger effect = higher value.
The nature of test [6]: reduced mouse 2C T cell binding to pMHC/ICAM-1 vesicles – MLPCN validation set, flow cytometry, LFA-1/ICAM-1 modulator project, pilot screen (AID 2523;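 active = response below a set limit, under 55% cells CD8-positive and vesicle-bound, and CD8 cells' 90th-percentile brightness under 279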;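 as to vesicle binding response: mean PE anti-B7-1 fluorescence of CD8+ cells relative to row control; 100% = QL9-loaded vesicles with DMSO vehicle in the same plate row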). Conditions: 2C mouse CD8+ T cells, at 7 µM, stronger effect = lower value; double positive events: measured here: CD8+/vesicle+ event percentage.
Test [7] has as its target Integrin beta-1 (Homo sapiens) + Integrin alpha-4 (Homo sapiens) (UniProt P13612+P05556). Put plainly: alpha4beta1 integrin LIBS antibody binding reduction – U937 cells, HUTS-21 mAb, flow cytometry, validation set, VLA-4 allosteric modulator project, pilot screen (AID 2674;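 active = inhibition above 50%, about 3 SD of the validation set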;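 also: antibody binding induced by the VLA-4 ligand LDV present at three times its Kd; 0% = LDV ligand with antibody and no compound and 100% = antibody without LDV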). Conditions: HUTS-21 LIBS mAb binding, at 6.7 µM, stronger effect = higher value, binding induced by LDV ligand.

A short description of test [8]: calorie-restriction mimetic ROS inhibitors, yeast – validation compound set, pilot screen (AID 2706;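 active = superoxide response below 65% of plate, a cut near 3 SD across the whole screen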;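 also: yeast exposed to compound for one week at 30 degrees C before staining; 100% = mean of all compound wells on the same plate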). Conditions: S. cerevisiae aging, superoxide DHE fluorescence; at 10 µM; stronger effect = lower value.
The target of test [9] is Beta-adrenergic receptor kinase 1 (Homo sapiens) (UniProt P25098). Nature of the test: GRK2 binders displacing RNA aptamer, biochemical, validation, human GRK2, bead flow cytometry (AID 488806;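 active = aptamer binding inhibition above 30%, about 3 SD of noise from non-fluorescent compounds; inactive = inhibition at or below 30%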). Conditions: bead-bound GRK2, FAM-aptamer displacement, at 10 µM, stronger effect = higher value.
Test [10] concerns the target Beta-2 adrenergic receptor (Homo sapiens) (UniProt P07550). Nature of the test: agonist-induced loss of surface beta2AR – cell-based, FAP fluorogen, flow cytometry, validation set, pilot screen (AID 504459).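 Also: agonist-driven loss of surface beta2AR via internalization measured by FAP dye flow cytometry.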 Conditions: Am2.2-beta2AR cells, at 10 µM, stronger effect = higher value.
For test [11], the target named is AP-2 complex subunit beta (Homo sapiens) (UniProt P63010). Put plainly: beta-arrestin/AP2 interaction blockers – biochemical, validation set, GST-AP2 beads, flow cytometry, pilot screen (AID 504541;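 active = inhibition above 54%, about 3 SD of non-fluorescent compounds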;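 also: AP2 carries R879A mutation and is captured from E. coli lysate; bead-bound FITC arrestin peptide fluorescence measuring arrestin peptide binding to AP2; 0% = DMSO wells and 100% = excess unlabeled arrestin peptide control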). Conditions: FITC arrestin peptide, at 10 µM, stronger effect = higher value, AP2 beta2 appendage fragment, R879A mutant.
The nature of test [12]: cytosolic pH regulators acting via V-ATPase – S. cerevisiae, pHLuorin, HTS validation (AID 504600; in the data active = response above about 15%;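 also: plate controls were DMSO for no effect and reference compound for full effect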). Conditions: V-ATPase proton transport, at 10 µM, stronger effect = higher value.
The subject of test [13] is anti-desmoglein-3 scFv antibody binding to human DSG3. Nature of the test: blockers of pathogenic pemphigus antibody–desmoglein-3 binding – biochemical, validation compound set, bead-based, flow cytometry, pilot screen (AID 588368;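 active = binding below the plate cutoff, the plate median minus 3 SD, with a reading above zero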;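 also: signal is the median channel fluorescence of bead-bound GFP antibody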). Conditions: Protein G beads, DSG3-Fc, scFv-GFP binding, at 10 µM, stronger effect = lower value.
Test [14] in a line: Nile Red efflux blockade in pump-expressing yeast – validation compound set, multiplex, phenotypic, pilot screen (AID 588506;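 active = efflux inhibition above 0.42, the validation set average plus 4 SD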;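 also: Nile Red retained in cells so higher fluorescence means more efflux inhibition; 0 = negative control wells and 1 = enniatin B 25 µM full block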). Conditions: S. cerevisiae pump-expressing triplex, Nile Red efflux flow cytometry; at 10 µM; stronger effect = higher value; the pumps come from Candida albicans.
The target of test [15] is ATP-binding cassette sub-family B member 6 (Homo sapiens) (UniProt Q9NP58). Nature of the test: blockers of ABCB6-driven porphyrin uptake – K562-ABCB6 cells, flow cytometry, validation set, pilot screen (AID 588550;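 active = inhibition above the screen-wide mean plus 3 SD, about 51%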;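 also: 0% = DMSO wells and 100% = benzethonium chloride 70 µM positive control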). Conditions: K562-ABCB6 porphyrin accumulation, 1 h, at 10 µM, stronger effect = higher value.
The nature of test [16]: AML differentiation inducers, ER-HoxA9 marrow cells – cell-based, GFP/MAC1 double positive, flow cytometry, validation set, primary screen (AID 588685;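 active = differentiation response of at least 50%, scaled between solvent and reference control, from cells with both markers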;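 also: compound exposure lasts four days before antibody staining and flow analysis; 0% = DMSO wells and 100% = 5 µM fulvestrant positive control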). Conditions: stronger effect = higher value, normalized: vehicle 0, fulvestrant 100.

Chain of Beta-2 adrenergic receptor (Homo sapiens) (P07550 whole entry, looked up): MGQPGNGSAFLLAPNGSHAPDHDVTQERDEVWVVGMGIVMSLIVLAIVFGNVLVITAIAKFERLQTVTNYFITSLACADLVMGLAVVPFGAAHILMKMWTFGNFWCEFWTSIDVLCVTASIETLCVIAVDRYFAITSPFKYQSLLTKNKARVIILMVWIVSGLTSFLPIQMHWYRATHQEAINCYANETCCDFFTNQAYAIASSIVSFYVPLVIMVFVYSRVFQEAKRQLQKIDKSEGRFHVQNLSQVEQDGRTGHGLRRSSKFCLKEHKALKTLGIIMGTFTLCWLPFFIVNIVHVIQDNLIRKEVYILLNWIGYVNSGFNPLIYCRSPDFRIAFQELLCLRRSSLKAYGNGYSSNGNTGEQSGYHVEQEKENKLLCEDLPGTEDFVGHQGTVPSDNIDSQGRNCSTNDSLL
Chain of AP-2 complex subunit beta (Homo sapiens) (P63010 whole entry, looked up, the tested form may be a part, one chain of several): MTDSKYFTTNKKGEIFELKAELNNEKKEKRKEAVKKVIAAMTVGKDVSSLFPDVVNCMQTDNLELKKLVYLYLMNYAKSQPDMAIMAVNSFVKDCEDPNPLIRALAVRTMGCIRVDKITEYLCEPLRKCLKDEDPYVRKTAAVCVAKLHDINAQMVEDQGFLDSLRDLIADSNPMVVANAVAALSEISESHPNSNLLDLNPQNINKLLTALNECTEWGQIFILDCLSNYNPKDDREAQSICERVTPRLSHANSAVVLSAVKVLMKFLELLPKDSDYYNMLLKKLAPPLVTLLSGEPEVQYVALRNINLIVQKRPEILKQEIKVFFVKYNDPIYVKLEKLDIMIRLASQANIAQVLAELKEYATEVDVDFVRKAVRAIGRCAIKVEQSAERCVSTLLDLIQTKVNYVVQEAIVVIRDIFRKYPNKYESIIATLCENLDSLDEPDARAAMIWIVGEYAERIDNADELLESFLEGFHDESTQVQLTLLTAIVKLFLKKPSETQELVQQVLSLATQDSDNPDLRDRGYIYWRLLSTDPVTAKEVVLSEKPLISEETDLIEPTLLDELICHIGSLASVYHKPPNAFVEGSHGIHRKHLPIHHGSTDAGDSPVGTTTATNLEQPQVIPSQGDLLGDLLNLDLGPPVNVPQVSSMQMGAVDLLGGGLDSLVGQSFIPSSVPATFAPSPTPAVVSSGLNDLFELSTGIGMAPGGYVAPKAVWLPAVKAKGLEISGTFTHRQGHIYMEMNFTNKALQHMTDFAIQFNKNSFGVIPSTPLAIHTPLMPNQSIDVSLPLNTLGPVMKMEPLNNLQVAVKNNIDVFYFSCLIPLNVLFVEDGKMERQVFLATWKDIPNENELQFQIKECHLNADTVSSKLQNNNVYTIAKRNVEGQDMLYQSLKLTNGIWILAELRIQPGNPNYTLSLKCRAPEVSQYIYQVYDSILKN
Chain of Beta-adrenergic receptor kinase 1 (Homo sapiens) (P25098 whole entry, looked up): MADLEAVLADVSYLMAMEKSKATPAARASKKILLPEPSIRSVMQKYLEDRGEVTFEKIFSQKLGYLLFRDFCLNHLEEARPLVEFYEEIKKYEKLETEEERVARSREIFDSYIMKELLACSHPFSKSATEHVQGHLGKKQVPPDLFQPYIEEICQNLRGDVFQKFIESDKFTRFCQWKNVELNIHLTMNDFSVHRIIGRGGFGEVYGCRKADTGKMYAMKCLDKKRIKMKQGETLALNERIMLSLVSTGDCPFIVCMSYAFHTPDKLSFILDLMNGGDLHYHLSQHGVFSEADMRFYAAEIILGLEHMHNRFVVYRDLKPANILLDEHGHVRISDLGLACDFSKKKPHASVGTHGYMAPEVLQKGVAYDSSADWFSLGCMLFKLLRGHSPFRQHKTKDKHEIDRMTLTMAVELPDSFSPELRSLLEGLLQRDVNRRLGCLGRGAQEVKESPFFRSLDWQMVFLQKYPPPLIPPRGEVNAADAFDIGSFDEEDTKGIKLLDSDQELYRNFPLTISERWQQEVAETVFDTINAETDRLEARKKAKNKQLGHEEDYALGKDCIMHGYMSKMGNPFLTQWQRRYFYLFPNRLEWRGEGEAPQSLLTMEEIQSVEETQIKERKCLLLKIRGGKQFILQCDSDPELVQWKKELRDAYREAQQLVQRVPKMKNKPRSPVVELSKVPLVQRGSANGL
Chain of ATP-binding cassette sub-family B member 6 (Homo sapiens) (Q9NP58 whole entry, looked up): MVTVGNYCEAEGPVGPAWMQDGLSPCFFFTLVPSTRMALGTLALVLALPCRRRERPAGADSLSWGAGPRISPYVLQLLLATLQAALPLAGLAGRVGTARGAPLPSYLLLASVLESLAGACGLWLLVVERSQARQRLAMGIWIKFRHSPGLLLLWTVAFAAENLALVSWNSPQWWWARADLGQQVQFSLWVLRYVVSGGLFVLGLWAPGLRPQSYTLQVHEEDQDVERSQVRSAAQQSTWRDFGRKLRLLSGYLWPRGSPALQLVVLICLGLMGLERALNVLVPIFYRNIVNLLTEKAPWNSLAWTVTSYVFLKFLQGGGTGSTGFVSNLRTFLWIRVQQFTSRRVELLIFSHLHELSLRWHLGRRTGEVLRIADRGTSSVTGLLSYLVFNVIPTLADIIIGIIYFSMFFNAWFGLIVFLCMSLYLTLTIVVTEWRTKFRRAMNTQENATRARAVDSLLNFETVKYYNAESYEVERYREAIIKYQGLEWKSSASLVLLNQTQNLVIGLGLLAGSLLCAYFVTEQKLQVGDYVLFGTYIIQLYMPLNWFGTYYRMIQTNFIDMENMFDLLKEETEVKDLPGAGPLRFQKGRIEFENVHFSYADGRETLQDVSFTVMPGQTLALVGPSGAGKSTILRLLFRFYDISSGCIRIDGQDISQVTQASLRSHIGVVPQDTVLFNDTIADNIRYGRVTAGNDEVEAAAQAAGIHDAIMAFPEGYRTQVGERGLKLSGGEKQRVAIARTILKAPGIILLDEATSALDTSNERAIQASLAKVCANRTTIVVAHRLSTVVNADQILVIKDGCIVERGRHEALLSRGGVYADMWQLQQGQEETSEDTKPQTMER
Chain of Integrin beta-1 (Homo sapiens) + Integrin alpha-4 (Homo sapiens) (P05556 whole entry, looked up): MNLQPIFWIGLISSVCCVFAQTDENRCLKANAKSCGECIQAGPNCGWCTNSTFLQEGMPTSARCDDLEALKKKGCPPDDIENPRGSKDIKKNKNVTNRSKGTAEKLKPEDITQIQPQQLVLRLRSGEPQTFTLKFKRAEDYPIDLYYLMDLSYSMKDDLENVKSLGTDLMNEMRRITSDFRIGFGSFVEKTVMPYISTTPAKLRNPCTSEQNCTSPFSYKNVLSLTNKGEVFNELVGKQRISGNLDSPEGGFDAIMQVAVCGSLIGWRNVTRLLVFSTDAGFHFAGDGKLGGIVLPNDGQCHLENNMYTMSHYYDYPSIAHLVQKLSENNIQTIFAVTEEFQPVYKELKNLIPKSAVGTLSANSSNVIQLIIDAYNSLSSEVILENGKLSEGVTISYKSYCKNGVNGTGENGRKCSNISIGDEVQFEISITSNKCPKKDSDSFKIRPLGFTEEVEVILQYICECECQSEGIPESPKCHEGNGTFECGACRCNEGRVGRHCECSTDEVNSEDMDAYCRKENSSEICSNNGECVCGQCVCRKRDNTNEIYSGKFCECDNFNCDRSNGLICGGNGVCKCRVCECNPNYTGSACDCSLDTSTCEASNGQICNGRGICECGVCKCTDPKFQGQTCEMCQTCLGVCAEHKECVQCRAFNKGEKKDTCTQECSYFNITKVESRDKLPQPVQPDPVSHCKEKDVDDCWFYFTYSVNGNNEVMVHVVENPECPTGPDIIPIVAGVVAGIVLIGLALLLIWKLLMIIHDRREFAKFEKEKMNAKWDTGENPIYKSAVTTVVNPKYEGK
Chain of Integrin beta-1 (Homo sapiens) + Integrin alpha-4 (Homo sapiens) (P13612 whole entry, looked up): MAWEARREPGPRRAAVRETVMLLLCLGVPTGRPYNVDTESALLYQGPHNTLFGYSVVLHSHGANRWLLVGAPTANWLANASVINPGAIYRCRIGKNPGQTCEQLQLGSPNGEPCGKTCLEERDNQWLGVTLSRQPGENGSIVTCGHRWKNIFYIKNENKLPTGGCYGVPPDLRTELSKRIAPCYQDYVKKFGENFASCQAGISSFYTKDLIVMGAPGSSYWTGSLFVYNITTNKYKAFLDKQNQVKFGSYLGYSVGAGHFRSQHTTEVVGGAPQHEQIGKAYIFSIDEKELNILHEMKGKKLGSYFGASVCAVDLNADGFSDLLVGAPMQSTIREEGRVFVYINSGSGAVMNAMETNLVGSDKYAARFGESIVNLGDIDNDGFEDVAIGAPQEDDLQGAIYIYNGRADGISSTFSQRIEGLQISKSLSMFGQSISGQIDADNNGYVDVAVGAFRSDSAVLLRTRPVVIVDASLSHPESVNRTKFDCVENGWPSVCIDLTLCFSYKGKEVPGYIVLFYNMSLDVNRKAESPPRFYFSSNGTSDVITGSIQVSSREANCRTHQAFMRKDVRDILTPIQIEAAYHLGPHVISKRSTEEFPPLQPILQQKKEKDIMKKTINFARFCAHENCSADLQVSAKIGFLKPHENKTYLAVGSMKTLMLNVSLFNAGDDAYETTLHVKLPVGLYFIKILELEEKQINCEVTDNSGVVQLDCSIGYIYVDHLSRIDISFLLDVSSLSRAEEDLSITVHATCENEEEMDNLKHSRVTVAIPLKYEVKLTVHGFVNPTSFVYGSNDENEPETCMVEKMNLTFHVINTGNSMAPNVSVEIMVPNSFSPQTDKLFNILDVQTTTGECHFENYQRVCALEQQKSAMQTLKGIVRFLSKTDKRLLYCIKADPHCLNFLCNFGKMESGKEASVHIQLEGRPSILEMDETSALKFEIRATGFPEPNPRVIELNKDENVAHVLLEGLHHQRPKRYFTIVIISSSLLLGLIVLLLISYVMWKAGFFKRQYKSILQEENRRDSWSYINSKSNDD

In general, inhibition refers to the change of the read-out against control, counted positive when it falls. In the case of `CN(C)[C@@H]1C(=O)C(C(=O)NCN2CCCC2)=C(O)[C@@]2(O)C(=O)C3=C(O)c4c(O)cccc4[C@@](C)(O)C3CC12` (stereo not given in full), the percent of DMSO control GFP in test [1] was 103% (inactive). For the same compound, the GFP response vs DMSO in [2] is 119% (inactive); in test [4], 95.7% (inactive). The percent response of DMSO control in test [3] was 112% (inactive). The GFP response, % of DMSO in test [5] was 93.3% (inactive). In addition, in test [6], the double positive events is 59%. For the same compound, the vesicle binding response in test [6] was 145% (inactive). Besides, the inhibition in [7] is -45.9% (inactive); in test [11], 94.1% (active); in [15], 8% (inactive). In addition, in test [8], the superoxide response (% of plate) was 107% (inactive). In addition, the aptamer binding inhibition in [9] is 92% (active). The results for the response in test [10] and in [12] were 12.3% (inactive) and -6.79% (inactive), respectively. Moreover, the binding (% of control) in test [13] was 30.6% (active). In addition, the efflux inhibition (fraction of control) in [14] is -0.06 (inactive). The differentiation response in test [16] is 19.6% (inactive).

`COCCn1c(SCCOc2ccccc2)nc2ccccc2c1=O`: in [1], the percent of DMSO control GFP is 99.8% (inactive). The GFP response vs DMSO was 108% (inactive) in test [2] and 103% (inactive) in test [4]. In addition, in test [3], the percent response of DMSO control is 103% (inactive). In test [5], the GFP response, % of DMSO is 96.8% (inactive). In addition, the double positive events in test [6] turned out to be 54%. For the same compound, in test [6], the vesicle binding response is 154% (inactive). Also, the values for the inhibition in [7], in test [11] and in test [15] were 6.95% (inactive), -3.51% (inactive) and 18% (inactive), respectively. Besides, the superoxide response (% of plate) in test [8] is 104% (inactive). Also, the aptamer binding inhibition in test [9] was 5% (inactive). Further, the values for the response in test [10] and in test [12] were -6.97% (inactive) and 0.42% (inactive), respectively. Further, the binding (% of control) in [13] was 103% (inactive). In test [14], the efflux inhibition (fraction of control) was 0.36 (inactive). In test [16], the differentiation response was 1.28% (inactive).

Take `CCOC(=O)C1=C2c3ccc4ccccc4c3CC(C)(C)N2C(=O)C1=O`: the percent of DMSO control GFP in [1] is 104% (inactive). Moreover, the values for the GFP response vs DMSO in [2] and in [4] were 93% (inactive) and 78.6% (inactive), respectively. The percent response of DMSO control in [3] was 99.6% (inactive). In addition, the GFP response, % of DMSO in test [5] was 85.1% (inactive). In addition, the double positive events in test [6] was found to be 62%. In test [6], the vesicle binding response is 205% (inactive). Moreover, the results for the inhibition in [7], in test [11] and in [15] were -4.52% (inactive), 1.16% (inactive) and -3% (inactive), respectively. Also, in test [8], the superoxide response (% of plate) was 114% (inactive). In addition, the aptamer binding inhibition in [9] was 3% (inactive). For the same compound, the response in [10] was 7.03% (inactive); in [12], -4.69% (inactive). Also, in test [13], the binding (% of control) is 96.8% (inactive). The efflux inhibition (fraction of control) in [14] was -0.17 (inactive). Besides, in test [16], the differentiation response is -8.8% (inactive).

Consider `Cc1cccc(CN2CCN(C(c3ccccc3)c3ccc(Cl)cc3)CC2)c1` (stereo not given), for which, in test [1], the percent of DMSO control GFP is 97.7% (inactive). The GFP response vs DMSO in test [2] was 104% (inactive); in [4] it was 99.4% (inactive). For the same compound, in test [3], the percent response of DMSO control was 98.2% (inactive). Further, in test [5], the GFP response, % of DMSO was 96.9% (inactive). In test [6], this compound gave a double positive events of 62.4%. For the same compound, the vesicle binding response in test [6] was 227% (inactive). Further, the inhibition in test [7] was -6.04% (inactive); in test [11], 35.5% (inactive); in test [15], -1% (inactive). Further, the superoxide response (% of plate) in [8] was 99.2% (inactive). Also, the aptamer binding inhibition in test [9] was 2% (inactive). Further, the response in [10] is 8.57% (inactive); in test [12] it was 0.49% (inactive). The binding (% of control) in test [13] was 105% (inactive). Moreover, the efflux inhibition (fraction of control) in test [14] is 0.46 (active). Also, the differentiation response in test [16] is 26.3% (inactive).

In the case of `COc1cc2c(cc1OC)CN(C(=O)c1ccc(S(=O)(=O)N(C)c3ccccc3)cc1)CC2`, in test [1], the percent of DMSO control GFP was 95.9% (inactive). Besides, the GFP response vs DMSO in test [2] is 101% (inactive); in test [4], 115% (inactive). Besides, the percent response of DMSO control in [3] was 99.6% (inactive). Besides, in test [5], the GFP response, % of DMSO was 111% (inactive). This compound gave a double positive events in [6] of 73.5%. Further, the vesicle binding response in test [6] is 605% (inactive). The results for the inhibition in [7], in test [11] and in test [15] were 5.69% (inactive), -6.13% (inactive) and 5% (inactive), respectively. Also, the superoxide response (% of plate) in [8] was 57.5% (active). The aptamer binding inhibition in test [9] was 1% (inactive). Besides, the response in test [10] was -14.1% (inactive); in [12], 1.25% (inactive). For the same compound, in test [13], the binding (% of control) is 96.2% (inactive). Also, the efflux inhibition (fraction of control) in [14] is 0 (inactive). Besides, in [16], the differentiation response is 1.91% (inactive).

The values above are taken from PubChem BioAssay.
